From the supplement of paper PMC6555819 come the findings set out here.

This experiment deals with VDR:RXRa (NR concentration 270 nM, RXRa partner concentration 90 nM). In words: PBM binding z-score (relative to random genomic background probes); higher = stronger binding; sequences stand for … in GC…GCGATTGACAGCGTAGAATGAAGG
As to the method:
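Protein-binding microarray (Agilent 4x180K custom design, double-stranded 60-nt probes: 5' GC cap, 34-nt variable region, 24-nt constant primer region; full probe sequence given). Purified or IVT nuclear receptor:RXRα heterodimers (3:1 NR:RXRα, mostly 270:90 nM) or homodimers were incubated for 1 h in PBS with 2% milk and no ligand, then detected with Alexa488 antibodies. Fluorescence from o1-orientation probes (~5 replicates averaged) was converted to z-scores against 500 random hg19 background probes. Variable regions are seed direct-repeat (DR0–DR5) sites, all their single-nucleotide variants and half-site ablations.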
In the case of TAGCCTAAGTCATTGGGCCAGTATAGTACGCATC, the PBM binding z-score was -0.202.

The sequence GGAACGAGGGCATTCGGGTTGATAGCATGGCGAT displayed a PBM binding z-score of 4.61.

Consider TCGAGTAGGTTAGTCAGGGCATTCAGCCAACATA, for which the PBM binding z-score came to 2.59.

On to CCTTACGGGTCAATGACAGGTTATAGCATTTGGA, for which the PBM binding z-score is 3.29.

CCGACTGGGGCAGAAAGGTTACCGTACCATCCGG displayed a PBM binding z-score of 0.919.

Take ATCGAAAGGCCGAAGGTGAGTATACCCACCCGAA: the PBM binding z-score is -0.338.

In turn, ATCTCTAGGTAAGACTCAGTTCAGTAAAGAACGC had a PBM binding z-score of 1.12.

Regarding GAGACAGGGTCAGCTAGAGGCCAGAGTATGGAAA, the PBM binding z-score was determined as 3.22.

As for TCATATAGGTAAACAGGTGAAAGTACGTAAGTTA, the PBM binding z-score came out at 1.48.

CCTAGTTGGTCAGGAGGTCTCACACCGGATATGA gave a PBM binding z-score of 0.189.

TCGAGTAAGTTACCAATGGGGCATTCAGCTTTCT showed a PBM binding z-score of 0.0279.

On to CCTGCTAGGTCATGGTCAGCTAATCTACAGTATG, for which the PBM binding z-score is 1.7.

Take GCAACTGGGGCATCAGCAGGTTACCATAACTTAA: the PBM binding z-score was -0.109.

As to CCTCGGAGGACAGAAGGTCAGCGCTGTCCGCTTT, the PBM binding z-score was 1.22.

The sequence CCTACTTGGCCAAAGGTCATTGATTCCAATGCTC returned a PBM binding z-score of 4.62.

With TCATATAGGTAAAAGGTGAAGGTCGGTGTGGTAA, the PBM binding z-score was determined as 1.92.

Sequence CGAACTAGGTCACCGGAAGGTCAAAGTCCGCATG came in with a PBM binding z-score of 5.8.

Sequence ATCTCTAGGGAAAGTTCAGTGAAAGATCGATAGA registered a PBM binding z-score of 1.12.

ACTAGATGGTCAGCTGAGGTCACACACAATTCGG came in with a PBM binding z-score of 4.7.

Take GGAACGAGGACAAAGTTGATAGCATCTGTCGACG: the PBM binding z-score was -0.104.

CGTCATAGTTCAACTAAGGTAACGTAAAGCACGC registered a PBM binding z-score of 2.59.

Sequence CCTATTAGTTGCCCATAAGGGCAACCGAAGCTCG showed a PBM binding z-score of 0.653.

With CCGAGTAGGTTAAGGGGCATTCAGGCAACGGTGA, the PBM binding z-score worked out at 0.877.

In the case of TCTAGTTGGTCCAAGGTCACACACTCGAAATGCG, the PBM binding z-score was 3.77.

For the sequence TCTTGTAGATCAAGCAGTTTAAGAAAGCCTGAGT, the PBM binding z-score came out at 0.549.

The sequence TGAATGAGGTTACAGATCAGGGAACGTGGCGTCG had a PBM binding z-score of 0.932.

TGTCGGAGGACACGAAGGTCAGAGCTTTCCAGAG had a PBM binding z-score of 2.42.

Sequence TCATATAGGTAAAGGTGAAATTCGAACGATATGA returned a PBM binding z-score of 1.03.

The sequence ATACGTAGGTTAAGGGTCATTCAGGTTGGTTCGC yielded a PBM binding z-score of 5.82.

For ATCTCTAGGTAAAGATAGTTCAGTGACTGCAAAT, the PBM binding z-score came to 1.05.

The sequence TCTGCTAGGTCAACGATGGTGAGCTAATCTGCTA yielded a PBM binding z-score of 1.15.

Take ACTAGCGGGCCAAGTTTGGGTCACTCAAACAAAG: the PBM binding z-score was determined as 0.318.

ATATGTAGGTTAAGGGCCATTCAGGTTGGTTCGC gave a PBM binding z-score of 1.01.

In turn, CCTACTGGGCCAAATAGGTCATTGATGCCGATAA came in with a PBM binding z-score of 2.51.

CATACAGGGTCAGCTAAGCCAGAGTAGGGACGGC displayed a PBM binding z-score of 2.69.

With GCTTGTAGATCAAGCTTAAGAAAGACTAAGCTAA, the PBM binding z-score is -0.459.

In turn, CGAACTAGGTCAAGGAGAGTGAATCTCCGCACGC returned a PBM binding z-score of 1.33.

For TCGAGTAGGTGAGGGGCATTCAGAATGGCGTCGA, the PBM binding z-score was -0.0355.

AGAAGGAGGGCACGCTGAGTTGATAGCAGAGTAG had a PBM binding z-score of 1.41.

As for CAAAGTAGGTCAAAGGTCAAAGTCGAGCCAACCA, the PBM binding z-score turned out to be 6.63.
